In the library only some 19% were active in any assay of this set; here they are far more common.
TDP1 cell CPT = growth inhibition of DT40 Tdp1-/-;hTDP1 cells with camptothecin (screen for TDP1 inhibitors). Potency, µM (top dose mostly 46.2 µM), for the others: at the top dose activity change, negative = growth inhibition, usual class: inhibitors. chicken DT40 Tdp1-/-;hTDP1 cells + 20 nM CPT, ATP luminescence, 48 h. 420,000 tested, 12% active; further: potency means the concentration at half of the fitted maximal effect; nearly all actives have a fitted effect of over 55% in size
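Cell growth measured by CellTiter-Glo luminescence after a minimum 48 h, 37 C compound exposure with 20 nM CPT in Tdp1-knockout DT40 cells stably expressing hTDP1, seeded 400/well; qHTS titration format.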
IL-1B inflam inh = blocks inflammasome-driven IL-1 beta release | 360,000 tested, 4.7% active | activity change, % at 57.5 µM | THP-1 LPS/ATP IL-1B secretion, AlphaLISA, 16 h; stronger effect = lower value; in the data active means activity change below about -50%; inconclusive means mostly about -30% to -49%
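Secreted IL-1B measured by AlphaLISA bead assay after 16 h compound exposure of THP-1 cells; compounds (final up to 57.5 uM) added 1 h before LPS (250 ng/mL) and ATP (1.25 mM) stimulation; lower signal means less secretion.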
TDP1 cell noCPT = qHTS for Inhibitors of human tyrosyl-DNA phosphodiesterase 1 (TDP1): qHTS in cells in absence of CPT. DT40 Tdp1-/- hTDP1 cells, no CPT, ATP luminescence, 48 h. Potency, µM (highest dose often 46.2 µM), inactives show at the top dose activity change, negative = growth inhibition, hits mostly inhibitors. 420,000 tested, 15% active. AID 686978, 2013; further: potency means the concentration at half of the fitted maximal effect; nearly all actives have a fitted effect of over 55% in size
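No-CPT arm: Tdp1-/-;hTDP1 DT40 cells (400/well) plus compounds, incubated ≥48 hr at 37 °C. Readout CellTiter-Glo luminescence.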
HT1080 IDH1KD tx = kills HT-1080 cells with IDH1 knockdown | HT-1080 IDH1 knockdown viability, ATP luminescence, 48 h | Potency, µM (top dose mostly 46.1 µM), for the others: at the top dose activity, negative = toxicity, actives largely listed as cytotoxic | 360,000 tested, 2% active;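 further: potency means the concentration at half of the fitted maximal effect; 0% = DMSO wells and -100% = cell-free medium wells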
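Using the IDH1-knockdown HT-1080 line run in the same batch and compound series as the NT line, viability after 48 h at 37 °C was determined by CellTiter-Glo luminescence and expressed as % activity.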
HT1080NT lethal = kills 2HG-producing HT-1080-NT fibrosarcoma cells | HT-1080-NT fibrosarcoma viability, CellTiter-Glo ATP luminescence, 48 h | Potency, µM (doses to about 46.1 µM), without a hit: at the highest dose activity, negative = less viability, actives largely listed as cytotoxic | 360,000 tested, 1.6% active | AID 686970;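 further: NT is the 2HG producing partner of a matched IDH1 knockdown line; potency means the concentration at half of the fitted maximal effect; 0% = DMSO-treated cells and -100% = media-only wells without cells; nearly all actives have a fitted effect of over 55% in size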
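HT-1080-NT fibrosarcoma cells (2HG-overproducing), 750 cells/well in RPMI with 5% FBS, dosed after 2 h and incubated 48 h at 37C. CellTiter-Glo luminescence normalized to DMSO and no-cell wells; concentration-response curves fitted and classed.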
* hit, by the source's call; ? = inconclusive; . = no result shown. Unless noted, the call rests on the fitted dose curve; in most records, active means well fitted curve in the direction sought with a large enough effect; inconclusive means small, poorly fitted or top-dose-only effect, or another doubt; inactive means no such curve, though single readings can be large; an effect the other way counts as inactive or inconclusive. Unless noted, on the % scale 0 is the no-effect control and ±100 the full control effect.

SMILES	TDP1 cell CPT	IL-1B inflam inh	TDP1 cell noCPT	HT1080 IDH1KD tx	HT1080NT lethal
O=C1C=C(c2ccc3ncccc3c2)C[C@@H](c2ccc(Cl)cc2)C1	23µM*	-15	?	-29%	?
CN(c1ccccc1C(=O)Nc1ccccc1C(=O)NCc1ccco1)S(C)(=O)=O	1%	-9	3%	26%	2%
CCOC(=O)Cn1nc(NC(=O)c2cc(OC)cc(OC)c2)cc1C	?	-3	?	2%	1%
Cc1cc(C)c(NC(=O)CSc2nc(=O)n(Cc3ccncc3)c3c2CCC3)c(C)c1	9%	.	5%	.	.
CN(C)C(=O)c1ccc(/C=C/c2ccnc3ccccc23)cc1	?	.	16µM*	.	.
O=C(CCC(=O)N1CCN(c2cccc(Cl)c2)CC1)N1CCN(c2ccccc2)CC1	18µM*	-18	8.2µM*	-18%	-3%
O=C(Nc1cccc(O)c1)c1cccc(NC(=O)c2cccs2)c1	-28%	-1	-21%	?	?
COc1ccc(-c2csc3ncnc(N4CCN(C(=O)c5ccco5)CC4)c23)cc1	23µM*	44	?	-21%	-20%
O=C1CC(c2ccc(F)cc2)Cc2nc(N3CCN(c4ccccc4)CC3)ncc21 (centres undefined)	?	-2	?	8%	9%
COc1ccc(Cl)cc1NC(=O)CN(C)C(=O)c1ccc(N2CCCCC2)c([N+](=O)[O-])c1	9.2µM*	-14	16µM*	-17%	-13%

Screens from PubChem.
